Screening results as filed in PubChem.
In the library only some 2.8% were active in any assay of this set; here they are far more common.
Pol iota inh: inhibitors of human DNA polymerase iota; Q9UNA4; Pol iota fluorescent replication assay, 10 min; Potency, µM (top dose mostly 115 µM), most hits filed as inhibitors; AID 588590; 390,000 compounds, 1% hits
Target sequence (Q9UNA4 whole entry, looked up): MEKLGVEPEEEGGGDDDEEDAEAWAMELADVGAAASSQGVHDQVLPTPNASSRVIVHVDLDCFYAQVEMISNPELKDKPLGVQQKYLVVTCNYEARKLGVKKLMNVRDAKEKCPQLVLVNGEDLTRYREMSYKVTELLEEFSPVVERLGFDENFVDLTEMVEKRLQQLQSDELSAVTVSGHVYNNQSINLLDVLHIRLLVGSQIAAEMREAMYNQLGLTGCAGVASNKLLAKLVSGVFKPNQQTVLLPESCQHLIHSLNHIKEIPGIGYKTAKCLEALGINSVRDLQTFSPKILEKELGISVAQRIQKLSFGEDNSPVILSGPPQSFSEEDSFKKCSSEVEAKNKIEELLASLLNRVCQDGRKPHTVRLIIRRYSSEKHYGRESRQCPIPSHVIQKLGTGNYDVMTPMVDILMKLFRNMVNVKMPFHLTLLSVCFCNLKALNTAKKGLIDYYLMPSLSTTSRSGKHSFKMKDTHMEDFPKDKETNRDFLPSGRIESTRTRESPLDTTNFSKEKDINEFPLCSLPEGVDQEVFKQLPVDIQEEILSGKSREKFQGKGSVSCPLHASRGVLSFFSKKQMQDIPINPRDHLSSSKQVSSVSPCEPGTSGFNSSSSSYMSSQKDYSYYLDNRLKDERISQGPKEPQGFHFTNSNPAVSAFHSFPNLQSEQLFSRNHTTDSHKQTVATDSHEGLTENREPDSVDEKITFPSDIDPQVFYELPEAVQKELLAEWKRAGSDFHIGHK
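Pol iota at 10 nM preincubated 15 min with compounds at room temperature; reaction started with fluorescent substrate, 50 nM final. Fluorescence read kinetically at 0 and 10 min; buffer-only wells as negative control.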
FEN1 inh: inhibitors of human flap endonuclease 1 | Recombinant FEN1 flap cleavage, fluorescence, 15 min | Potency, µM (doses to about 114 µM), usual class: inhibitors | 390,000 compounds, 0.35% hits; further: nearly all actives have a fitted effect of over 65% in size
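Enzyme 10 nM, 15 min RT preincubation with compound; start with substrate 50 nM final; reads at 0 and 15 min; qHTS titration, four-parameter Hill fit.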
Pol kappa inh: DNA polymerase kappa (human) inhibition; Q9UBT6; purified Pol kappa, fluorescent DNA synthesis assay, 10 min; Potency, µM (doses to about 107 µM), usual class: inhibitors; 400,000 compounds, 0.53% hits; AID 588579
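Pol kappa 10 nM + cpd, 15 min RT; start w/ substrate 50 nM final; fluorescence kinetic read, 0 and 10 min. Neg ctrl: buffer, no enzyme.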
PI5P4Ka inh: inhibitors of human PI5P4K alpha; P48426; PI5P4Kalpha enzyme, ADP-Glo luminescence, 60 min; hits give low values; max response, %; 330,000 compounds, 1.2% hits; active means max response of -50% or lower; inconclusive means between -30% and -50%; inactive means -30% or higher; further: value at the top dose of about 77 µM
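ADP-Glo luminescence end-point read after a 60 min room-temperature kinase reaction of PI5P4Kalpha plus substrate, initiated with ATP at 5 microM final. Buffer: 0.038 M HEPES pH 7.4, EGTA, 0.1% CHAPS, 5% DMSO.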
Pol beta inh: blocks human DNA polymerase beta activity | P06746 | Pol beta primer extension/strand displacement, fluorescence kinetic | Potency, µM (doses to about 114 µM), usual class: inhibitors | 340,000 compounds, 1.3% hits
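Enzyme-only controls used 10 nM Pol beta; buffer lacking enzyme served as negative control. Compound preincubated 15 min, then 50 nM substrate added; 0 and 10 min reads at room temperature.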
Pol eta inh: inhibitors of human DNA polymerase eta. Potency, µM (doses to about 114 µM), usual class: inhibitors. AID 588591. 390,000 compounds, 1.2% hits. recombinant Pol eta, fluorescent DNA replication assay
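Pol eta at 10 nM preincubated with compounds 15 min at room temperature; reaction started with fluorescent substrate (50 nM final) and read kinetically at 0 and 10 min.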
Large screens that a line does not name were inactive. Unless noted, the call rests on the fitted dose curve; in most records, active means well fitted curve in the direction sought with a large enough effect; inconclusive means small, poorly fitted or top-dose-only effect, or another doubt; inactive means no such curve, though single readings can be large; an effect the other way counts as inactive or inconclusive.

Nc1cc2c3c(cccc3c1)C(=O)N(CCN1CCCC1)C2=O	Pol iota inh 35µM, FEN1 inh 25µM, Pol beta inh 25µM
O=C(N/N=C/C=C/c1ccco1)C(O)c1ccccc1 (centres undefined)	Pol iota inh 13µM, Pol kappa inh inconclusive, Pol eta inh 50µM (no result: PI5P4Ka inh, Pol beta inh)
COCCn1cnc2c(c1=O)c1nc3ccccc3nc1n2/N=C/c1ccco1	none
Cc1ccc(SCc2cc(=O)c3c(=O)n(-c4ccccc4)[nH]c3[nH]2)cc1	Pol iota inh 22µM, Pol kappa inh inconclusive, PI5P4Ka inh -62, Pol beta inh 35µM
O=[N+]([O-])c1cc(-n2cccc2)ccc1N1CCOCC1	none
COc1cc(/C=N/NC(=O)c2ccc(CSc3nc4ccccc4[nH]3)cc2)cc(OC)c1OC	Pol iota inh inconclusive, Pol kappa inh inconclusive, Pol beta inh 10µM, Pol eta inh inconclusive
Fc1cccc(NCCc2c[nH]c3ccccc23)n1	none
CC1=Nc2ccccc2/C1=C/c1c(N)n2c(S(=O)(=O)C(C)C)nsc2nc1=O	PI5P4Ka inh -76, Pol eta inh inconclusive
Cc1noc(-c2ccc(NC(C)c3ccccc3)c([N+](=O)[O-])c2)n1 (centres undefined)	none (no result: PI5P4Ka inh)
COc1ccc(Br)cc1C1Nc2cccc3cccc(c23)N1	Pol beta inh 79µM
CN(C)S(=O)(=O)c1cccc(NC(=O)COC(=O)/C=C/c2ccc(Br)o2)c1	Pol iota inh 44.7µM, Pol kappa inh inconclusive, PI5P4Ka inh inconclusive, Pol beta inh inconclusive, Pol eta inh inconclusive
COc1cc(-c2nc(=S)[nH][nH]2)cc(OC)c1OC	Pol iota inh inconclusive, FEN1 inh inconclusive, PI5P4Ka inh -79.0
CCOc1ccc(NC(=O)CSc2cc(C)c3ccccc3n2)cc1	none (no result: PI5P4Ka inh)
COc1ccc(C)cc1NC(=O)NNC(=O)c1cc2ccccc2cc1O	Pol beta inh 79.4µM
Cc1ccc(/C=C/C(=O)O)cc1S(=O)(=O)Nc1ccccc1C(=O)O	PI5P4Ka inh -53, Pol beta inh inconclusive, Pol eta inh 45µM
N#Cc1c(N)sc(=S)c2c1CCCCC2	Pol iota inh inconclusive, FEN1 inh inconclusive, Pol kappa inh 28.2µM, PI5P4Ka inh -91.2, Pol beta inh 12.6µM, Pol eta inh 12.6µM
Cc1ccnc(NS(=O)(=O)c2ccc(NC(=O)c3cc(-c4ccccc4)nc4ccccc34)cc2)n1	none
Cc1oc2cc3oc(=O)c(CC(=O)N[C@H](C(=O)N[C@@H](C(=O)O)c4ccccc4)C(C)C)c(C)c3cc2c1C	Pol iota inh 79µM, Pol kappa inh inconclusive
CC(=O)NS(=O)(=O)c1ccc(NC(=O)c2ccc(S(=O)(=O)N3CCCC3)cc2)cc1	none (no result: Pol beta inh)
COc1ccc(Nc2nc3[nH]c(=O)cc(O)c3s2)cc1	PI5P4Ka inh inconclusive, Pol beta inh 45µM
COC(=O)c1cccc(-c2ccc(C(c3c(C)[nH][nH]c3=O)c3c(C)[nH][nH]c3=O)o2)c1	Pol iota inh 7.08µM, PI5P4Ka inh inconclusive, Pol beta inh inconclusive
COc1ccc(Cc2c(O)nc(SC)n(C(C)=O)c2=O)cc1	PI5P4Ka inh -75
COc1ccc(OCC(=O)Nc2ccccc2C(=O)OCc2cc(=O)n3nc(C)sc3n2)cc1	none (no result: PI5P4Ka inh)
CCCCCCCCCC[n+]1ccc(/C=C/c2ccc(N(C)C)cc2)c2ccccc21	Pol iota inh 50.1µM, FEN1 inh 79.4µM, Pol kappa inh 39.8µM (no result: PI5P4Ka inh, Pol beta inh, Pol eta inh)
COc1ccc(/C=C2/C(=O)N(c3ccccc3)N=C2C)cc1Br	Pol iota inh 1.26µM, FEN1 inh inconclusive, Pol eta inh inconclusive
Cc1nnc(SCC(=O)N/N=C/c2cc(Cl)c(O)c(Cl)c2)s1	PI5P4Ka inh -79, Pol eta inh inconclusive
COc1ccc(-n2c(SCC(=O)C(C)(C)C)nc3c(sc(=S)n3-c3ccccc3)c2=O)c(OC)c1	Pol iota inh 11µM
O=C(CSc1nnc(SCc2cccc3ccccc23)s1)Nc1ccc(C(=O)O)cc1	PI5P4Ka inh -93
COc1ccc(CCC(=O)NCC23CC4CC(CC(C4)C2)C3)cc1	none
O=S(=O)(Nc1nc(-c2sccc2Cl)cs1)c1cc(Cl)ccc1Cl	Pol iota inh inconclusive, PI5P4Ka inh -50, Pol beta inh 32µM, Pol eta inh inconclusive
CC1(C)Cc2nc3sc4c(=O)n(CC(=O)NCc5ccccc5)cnc4c3cc2CO1	none (no result: PI5P4Ka inh)
COC(=O)c1ccccc1-c1ccc(C(c2c(C)[nH][nH]c2=O)c2c(C)[nH][nH]c2=O)o1	Pol iota inh 7.94µM, Pol eta inh inconclusive
CC(=O)N1CCOc2ccc(S(=O)(=O)N3CCC(C(=O)NCc4ccc(Cl)cc4)CC3)cc21	none (no result: Pol iota inh, FEN1 inh, Pol kappa inh, Pol beta inh)
O=C1[C@H](Cc2ccccc2)NC/C=C\C[C@H](c2ccc(Cl)cc2)N1Cc1ccc(Cl)cc1	FEN1 inh inconclusive (no result: PI5P4Ka inh, Pol beta inh, Pol eta inh)
COc1ccc(-c2csc(NC(=O)CSc3nc(C)nc4sc(C(=O)O)c(C)c34)n2)cc1	Pol iota inh inconclusive, FEN1 inh inconclusive, Pol kappa inh 31.6µM, PI5P4Ka inh inconclusive, Pol beta inh 7.08µM, Pol eta inh 22.4µM
CC1=NOC(=O)/C1=C/c1ccc(O)cc1	Pol iota inh inconclusive
CCN(CC)C(=O)[C@H]1C[C@H](CC(=O)NCCCOC)C(=O)N2CCc3c([nH]c4cc(CCC(=O)N(C)C)ccc34)[C@]12C	none (no result: Pol beta inh)
Cc1cc(N/N=C/c2ccc([N+](=O)[O-])o2)nc2ccccc12	none
O=C(CN1CCN(S(=O)(=O)c2ccc(Br)cc2)CC1)N/N=C/c1cccnc1	none
O=C(CN1C(=O)C2CC=CCC2C1=O)Nc1ccc(F)cc1F (centres undefined)	none (no result: Pol beta inh)
Cc1ccc(-n2nc(C)c3c2OC(N)=C(C#N)C3c2ccoc2)cc1 (centres undefined)	Pol iota inh 20µM, Pol beta inh 28.2µM
FC(F)(F)c1cccc(N2CCC(N=CN3CCCCCC3)=N2)c1	Pol eta inh 89µM
COc1cc(C(=O)NCCCNc2ccc([N+](=O)[O-])cc2)cc(OC)c1OC	none
COc1cc2nc(N3CCN(C)CC3)nc(NC3CC3)c2cc1OC	none (no result: PI5P4Ka inh, Pol beta inh, Pol eta inh)
CC(N=Cc1cccc(O)c1O)c1ccccc1 (centres undefined)	Pol iota inh 8.91µM, FEN1 inh 35.5µM, Pol kappa inh 12.6µM, Pol beta inh 2.51µM, Pol eta inh inconclusive (no result: PI5P4Ka inh)
O=C(COC(=O)c1ccc([N+](=O)[O-])s1)NC(c1ccccc1)c1ccccc1	Pol beta inh inconclusive
Nn1cnnc1N/N=C/c1ccc(Cl)c([N+](=O)[O-])c1	Pol iota inh 3.2µM, FEN1 inh inconclusive, Pol beta inh inconclusive
COc1cc([N+](=O)[O-])ccc1-c1ccc(/C=C2\C(=O)ON=C2c2ccccc2)o1	Pol iota inh inconclusive, FEN1 inh inconclusive, Pol eta inh 79µM (no result: Pol beta inh)
Cc1ccc(/C=C/C(=O)O)cc1S(=O)(=O)N1CCc2ccccc21	PI5P4Ka inh -76
